Source: PubChem BioAssay (NCI)
Where “and” joins values, the source holds several entries; their conditions need not be identical. Equal entries are not always repeated. This is part of a sample that, as a whole, favours compounds with a hit. Of some 83,000 tested, about 20% had one in any assay.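 Cells were grown in 96-well plates and exposed to the test compound at a single concentration for 48 hours; results are reported as percent growth, with values below 10 considered active.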 Some compounds were tested as several samples or in several runs, with calls that do not always agree. Calls of active or inactive are those of the source.

Key:
Experiment in all cases: NCI-60 one-dose screen, 48 h (100 = growth as untreated, 0 = no growth, -100 = all killed)
Settings in all cases: 10 µM
HOP-92 NSCLC = tested on: HOP-92 NSCLC
K-562 leukemia = tested on: K-562 leukemia
RXF 393 renal = tested on: RXF 393 renal
UACC-257 melanoma = tested on: UACC-257 melanoma
SK-MEL-2 melanoma = tested on: SK-MEL-2 melanoma
SN12C renal = tested on: SN12C renal
TK-10 renal = tested on: TK-10 renal
CAKI-1 renal = tested on: CAKI-1 renal
RPMI-8226 leukemia = tested on: RPMI-8226 leukemia
BT-549 breast = tested on: BT-549 breast
MDA-MB-435 melanoma = tested on: MDA-MB-435 melanoma
HCC-2998 colon = tested on: HCC-2998 colon
OVCAR-3 ovarian = tested on: OVCAR-3 ovarian

Measured: growth

COc1cc(C)c(-c2ccc(OC)c(=O)cc2C)c(OC)c1OC
-10.8% (active) and 115% (inactive): RXF 393 renal
6.36% (active) and 85.8% (inactive): K-562 leukemia
inactive: HOP-92 NSCLC 39.6% and 85.5% | UACC-257 melanoma 56.2% and 97.6% | SN12C renal 37.1% and 98.3% | TK-10 renal 94.5% and 94.2% | CAKI-1 renal 39.6% and 86.1% | RPMI-8226 leukemia 15% and 94.4% | BT-549 breast 15.7% and 120% | HCC-2998 colon 10.6% and 114%
-4.07% (active) and 99.6% (inactive): MDA-MB-435 melanoma
0.162% (active) and 113% (inactive): SK-MEL-2 melanoma

CC1=C2C(=C[C@@](C)(C=O)[C@@H]2O)C(=O)[C@](C)(O)C12CC2
inactive: K-562 leukemia 24.2% | SN12C renal 26.1% | CAKI-1 renal 12.6%
active: HOP-92 NSCLC -8.36% | RXF 393 renal -77% | UACC-257 melanoma 6.75% | SK-MEL-2 melanoma -37.8% | TK-10 renal 2.16% | OVCAR-3 ovarian -10.1% | BT-549 breast -6.13% | HCC-2998 colon -25.1%

COc1cc2c(cc1OC)[C@@H]1N(CC2)C(=O)c2ccccc2[C@@]1(C)C(=O)O
inactive: HOP-92 NSCLC 123% | K-562 leukemia 105% | RXF 393 renal 127% | UACC-257 melanoma 107% | SK-MEL-2 melanoma 109% | SN12C renal 102% | TK-10 renal 107% | CAKI-1 renal 101% | RPMI-8226 leukemia 110% | OVCAR-3 ovarian 122% | BT-549 breast 108% | MDA-MB-435 melanoma 103% | HCC-2998 colon 110%

CC(=O)O[C@@H]1C[C@H]2O[C@@H]3C=C(C)CC[C@]3(C)[C@]1(C)[C@]21CO1
active: K-562 leukemia 4.68% | RXF 393 renal 4.11% | SK-MEL-2 melanoma -3.89% | RPMI-8226 leukemia -14.7% | BT-549 breast -14.3% | MDA-MB-435 melanoma 2.02% | HCC-2998 colon 8.92%
inactive: HOP-92 NSCLC 16.8% | SN12C renal 20.7% | TK-10 renal 66.6% | OVCAR-3 ovarian 14.7%

CC1=C[C@H]2O[C@@H]3C[C@H]4OC(=O)/C=C\C=C\[C@H]([C@@H](C)O)OCC[C@@H](C)[C@H](O)C(=O)OC[C@@]2(CC1)[C@]4(C)[C@]31CO1
active: HOP-92 NSCLC -22% | K-562 leukemia -10.1% | RXF 393 renal -73.7% | SK-MEL-2 melanoma -53.2% | SN12C renal -19% | TK-10 renal -25.4% | RPMI-8226 leukemia -28.7% | OVCAR-3 ovarian -18.2% | BT-549 breast -24.8% | MDA-MB-435 melanoma -85.2% | HCC-2998 colon -59.9%

N#Cc1nc(-c2ccccc2)oc1N1CCC(S(=O)(=O)F)CC1
inactive: HOP-92 NSCLC 94.2% | K-562 leukemia 103% | RXF 393 renal 92.3% | UACC-257 melanoma 107% | SK-MEL-2 melanoma 120% | SN12C renal 100% | TK-10 renal 113% | CAKI-1 renal 100% | RPMI-8226 leukemia 101% | BT-549 breast 108% | MDA-MB-435 melanoma 98.8% | HCC-2998 colon 104%

CC1=C[C@H]2O[C@@H]3C[C@@H](O)[C@](C)([C@@]2(C)CC1)[C@@]31CO1
inactive: HOP-92 NSCLC 41.3% | K-562 leukemia 18.5% | RXF 393 renal 15.3% | SK-MEL-2 melanoma 22.6% | SN12C renal 25.4% | TK-10 renal 52.8% | RPMI-8226 leukemia 29.3% | OVCAR-3 ovarian 38.9% | BT-549 breast 21.1% | MDA-MB-435 melanoma 21.1% | HCC-2998 colon 18.2%

NC1CCc2cc(O)c(O)cc2C1 (stereo not given)
inactive: RXF 393 renal 81.9% | UACC-257 melanoma 103% | SK-MEL-2 melanoma 97.7% | SN12C renal 90.5% | TK-10 renal 94.6% | CAKI-1 renal 94.1% | RPMI-8226 leukemia 17.2% | OVCAR-3 ovarian 101% | BT-549 breast 86.3% | MDA-MB-435 melanoma 81.4% | HCC-2998 colon 46.2%
active: K-562 leukemia 1.68%

CCC(C)[C@H]1C(=O)O[C@H](C(C)C)C(=O)N(C)[C@@H](C(C)C)C(=O)O[C@H](C(C)C)C(=O)N(C)[C@@H](C(C)C)C(=O)O[C@H](C(C)C)C(=O)N1C (stereo not given in full)
inactive: RXF 393 renal 22% | OVCAR-3 ovarian 19.9% | BT-549 breast 14.2% | MDA-MB-435 melanoma 20% | HCC-2998 colon 32.3%
active: HOP-92 NSCLC -19% | K-562 leukemia 6.74% | SK-MEL-2 melanoma -2.6% | SN12C renal 7.58% | TK-10 renal 8.22% | RPMI-8226 leukemia -25.6%

CC(=O)O[C@@H]1[C@@H]2O[C@H]2[C@@](C)(O)C(=O)[C@@H](C)C/C=C/[C@H]2[C@@H]3O[C@]3(C)[C@@H](C)C3[C@H](Cc4ccccc4)NC(=O)[C@@]312 (stereo not given in full)
inactive: K-562 leukemia 68.8% | RXF 393 renal 20.3% | SK-MEL-2 melanoma 72.1% | SN12C renal 62.6% | RPMI-8226 leukemia 81.8% | OVCAR-3 ovarian 54.2% | BT-549 breast 29.8% | MDA-MB-435 melanoma 70.9% | HCC-2998 colon 77.4%
active: HOP-92 NSCLC -28.8% | TK-10 renal -8.91%
